Assay results from PubChem BioAssay AID624414 (National Center for Advancing Translational Sciences (NCATS), 2012).
The whole screen tested about 410,000 compounds, of which about 480 (0.12%) were called active. Many of the other results were omitted from the sample, so actives are more common in it than they were. Unmarked numbers belong to inactive results. Rule as the data show it: active = activation above about 50%; inconclusive = mostly about 30% to 49%; inactive = weaker than that.

Biological target: Mucolipin-1 (Homo sapiens) (UniProt Q9GZU1)
Sequence (Q9GZU1 whole entry, looked up): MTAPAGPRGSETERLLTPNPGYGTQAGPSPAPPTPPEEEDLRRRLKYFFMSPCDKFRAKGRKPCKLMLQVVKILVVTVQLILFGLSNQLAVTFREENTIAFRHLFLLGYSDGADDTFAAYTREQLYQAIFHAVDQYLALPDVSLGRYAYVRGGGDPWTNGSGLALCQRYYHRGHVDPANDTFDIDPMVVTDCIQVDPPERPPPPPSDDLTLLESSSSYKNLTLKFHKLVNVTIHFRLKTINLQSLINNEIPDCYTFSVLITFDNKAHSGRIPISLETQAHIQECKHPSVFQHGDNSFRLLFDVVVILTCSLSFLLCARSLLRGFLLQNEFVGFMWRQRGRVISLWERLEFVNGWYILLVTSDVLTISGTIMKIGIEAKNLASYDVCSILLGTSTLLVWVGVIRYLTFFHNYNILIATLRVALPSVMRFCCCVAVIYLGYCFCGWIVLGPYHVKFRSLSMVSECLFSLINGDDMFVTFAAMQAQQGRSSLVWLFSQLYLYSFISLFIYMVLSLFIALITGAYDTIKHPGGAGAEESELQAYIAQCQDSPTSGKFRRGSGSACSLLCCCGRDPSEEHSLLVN
Assay: qHTS for Agonists of the Human Mucolipin Transient Receptor Potential 1 (TRPML1); also: 0% is about no effect
Details: TRPML1-expressing cells, Ca2+ dye fluorescence, FDSS; stronger effect = higher value
Source text: Mutations of human Mucolipin transient receptor potential 1 (TRPML1) cause type IV mucolipidosis (ML4), a devastating neurodegenerative disease in young children. […] Currently, there is no treatment for ML4. […] Under physiological conditions, TRPMLs regulate membrane trafficking by transducing information about PI(3,5)P2 levels into changes in juxtaorganellar Ca2+, thereby triggering membrane fusion/fission events in the late endocytic pathways (endolysosomal trafficking). In addition, TRPML1 mediates release of Fe2+ from late endosomes and lysosomes, which is essential for cellular iron metabolism. Thus, impaired ion (Ca2+ and Fe2+) homeostasis underlies lysosomal dysfunction and ML4 phenotypes. In ML4 cells, the problem is twofold. First, defective Ca2+-dependent membrane trafficking due to TRPML1-deficiency causes accumulation of lipids and other bio-materials in the lysosome. The second strike comes from the lysosomal iron overload (due to impairment of TRPML1's Fe2+ conductivity), which converts the accumulated materials into the nondegradable (resistant to lysosomal degradation) lipofuscin (also called aging pigment) in the lysosome. Lipofuscin accumulation dramatically compromises the functions of lysosomes.
Niemann-Pick type C (NPC) disease is another lysosome storage disease (LSD) with severe neurodegeneration during the childhood. Currently, there is no cure for NPC. […] Thus, TRPML1 is likely to be an essential regulator of lysosome ion homeostasis. We specifically hypothesize that stimulating TRPML1's Fe2+/Ca2+ channel activity in the lysosome using synthetic agonists can alleviate neurodegeneration associated with ML4 or NPC.
To this end, a high throughput screen was developed in a miniaturized format to screen against the Molecular Libraries Small Molecule Repository (MLSMR) to find small molecules that act either as inhibitors or agonist against the TRPML1 channel.
NIH Chemical Genomics Center [NCGC]
NIH Molecular Libraries Probe Centers Network [MLPCN]
Assay Submitter (PI): Haoxing Xu, University of Michigan Ann Arbor
TRPML1-DL cells are dissociated from flasks, counted and, brought up to a density of 500,000 cells per mL of media containing a 1X Tet inducer. Using a Multidrop Combi, 3uL of this cell solution is dispensed to each well of a 1536 TC treated, black, clear bottom hi base plate for a final cell density of 1,500 cells per well. The assay plates are incubated overnight (approximately 16 hours) at 37 degrees C and 5% CO2. Using a Multidrop Combi, 2uL of ABD Ca8 no wash dye plus quencher is added to each well. The assay plates incubate at room temperature in the dark for 45-90 minutes. The assay plate is read on the FDSS using the following protocol: 10 second baseline read, 23nL of compounds and controls are added using 1536 pintool, agonist read for 110 seconds, 1 uL EC80 addition (4uM final 54-4 diluted in media), antagonist read for 110 seconds.

**Q.** With `Clc1cccc[n+]1CCCC[n+]1ccccc1Cl` as the compound, how does the activation read?
**A.** -0.384%

**Q.** How did the activation turn out when `C(=Nc1ccc(/C=C/c2ccnc3ccccc23)cc1)c1cc2c3c(c1)CCCN3CCC2` was run?
**A.** 1.62%

**Q.** `SCc1nc2ccc(Cl)cc2[nH]1` was tested. Which activation did it give?
**A.** -0.507%

**Q.** With `COc1cc(NS(=O)(=O)c2cccs2)cc(OC)c1` as the compound, how does the activation read?
**A.** -1.48%

**Q.** How did the activation turn out when `CN(C)c1ccc(/C=c2\[nH]c(=O)/c(=C/c3ccc(N(C)C)cc3)[nH]c2=O)cc1` was run?
**A.** 0.206%

**Q.** `CCCc1cc(=O)n2[nH]c(NCc3ccc(CC)cc3)nc2n1` was tested. Which activation did it give?
**A.** -0.211%

**Q.** `O=C(C[n+]1ccncc1)c1ccc2c(c1)CCCC2` was tested. Which activation did it give?
**A.** -0.708%

**Q.** Which activation does the source give for `COc1ccc(Cn2c(=O)n(-c3ccccc3C)c(=O)c3c4c(sc32)CN(C(C)=O)CC4)cc1` here?
**A.** -0.696%

**Q.** Which activation does the source give for `Cc1cc2nc3c(=O)n(Cc4ccccc4)c(=O)[nH]c3nc2cc1N` here?
**A.** 94.8% (active)

**Q.** How did the activation turn out when `O=C(Nc1ccccc1C(F)(F)F)c1nc(S(=O)(=O)Cc2ccccc2F)ncc1Cl` was run?
**A.** 0.0634%

**Q.** How did the activation turn out when `CCOC(=O)N1CCC(NC(=O)c2cnn(-c3cccc(C)c3)c2C2CCN(C(=O)OC(C)(C)C)CC2)CC1` was run?
**A.** 0.0606%

**Q.** For `CCOC(=O)c1c(NC(=O)c2ccc(S(=O)(=O)N3CCCC(C)C3)cc2)sc2c1CCN(C(C)C)C2` (stereo unspecified), which activation is on record?
**A.** 0.257%

**Q.** How did the activation turn out when `COc1cc(OC)c(NC(=O)Cc2ccc(-n3c(C)nc4cccnc43)cc2)cc1Cl` was run?
**A.** 2.46%

**Q.** `CCN(CC)CCCC(C)Nc1ccnc2cc(Cl)ccc12` (stereo unspecified) was tested. Which activation did it give?
**A.** 0.571%

**Q.** How did the activation turn out when `Cc1cc[n+](C2CCCCC2)cc1` was run?
**A.** 3.69%

**Q.** How did the activation turn out when `OC(CBr)CN1CCCCC1` (stereo unspecified) was run?
**A.** -0.38%

**Q.** For `O=C(Nc1ccc(Cl)cc1)c1cnn2c1NC(=C1CC1)C=C2C(F)F`, which activation is on record?
**A.** -0.513%

**Q.** How did the activation turn out when `CN(CC(=O)Nc1ccc(F)cc1)CC(=O)N1CCCCC1` was run?
**A.** -0.517%

**Q.** With `CN1C(=O)c2cccc3c(N)ccc(c23)C1=O` as the compound, how does the activation read?
**A.** 85.5% (active)

**Q.** How did the activation turn out when `CC(C)c1ccc(NC(=O)Cn2nnc(C(=O)NCCc3ccccc3)c2N)cc1` was run?
**A.** 1.91%

**Q.** With `COc1ccc(Cc2nc3ccc(C(=O)NCc4ccccc4Cl)cc3o2)cc1` as the compound, how does the activation read?
**A.** 0.91%

**Q.** With `O=C(Cc1ccc(Cl)cc1)Nc1ccc2nn(-c3ccc(Cl)cc3)nc2c1` as the compound, how does the activation read?
**A.** -0.688%

**Q.** With `O=[N+]([O-])c1ccc(/C=C/c2ccc3cccnc3c2)cc1` as the compound, how does the activation read?
**A.** -0.507%

**Q.** With `Cc1cccc(-n2ncc(C(=O)N3CCN(c4ccc(Cl)cc4)CC3)c2C2CCN(C(=O)OC(C)(C)C)CC2)c1` as the compound, how does the activation read?
**A.** 51.3% (active)

**Q.** For `CCOC(=O)CNC(=O)c1cc2c(=O)n3cccc(C)c3nc2s1`, which activation is on record?
**A.** 0.461%

**Q.** With `C=CCNC(=O)c1ccc2nc(-c3ccco3)c(-c3ccco3)nc2c1` as the compound, how does the activation read?
**A.** -0.254%

**Q.** For `CN(C)c1ccc(C=Nc2ccc(/C=C/c3ccnc4ccccc34)cc2)cc1`, which activation is on record?
**A.** 1.17%

**Q.** With `CCC(C)N(c1ccc(/C=C/c2ccnc3ccccc23)cc1)C(C)CC` (stereo unspecified) as the compound, how does the activation read?
**A.** 18.2%

**Q.** Which activation does the source give for `CC(C(=O)N1CCc2ccccc21)N(C)CC(=O)Nc1ccc(F)cc1` (stereo unspecified) here?
**A.** 51.7% (active)

**Q.** Which activation does the source give for `COc1ccc(C(=O)Nc2nonc2-c2ccc(OC)c(OC)c2)cc1Cl` here?
**A.** 2.17%

**Q.** `Cc1ccccc1NC(=O)Cn1c(=O)n(CC2CCC(C(=O)NCCc3ccccc3)CC2)c(=O)c2ccccc21` (stereo unspecified) was tested. Which activation did it give?
**A.** 0.124%

**Q.** How did the activation turn out when `Cc1ccc(Cl)cc1N(C)C(=O)C1CCCN(c2ncnc3onc(-c4ccc(F)cc4)c23)C1` (stereo unspecified) was run?
**A.** 0.938%

**Q.** How did the activation turn out when `CC(C)(C)c1ccc(C(=O)C[N+]2(C)CCCc3ccccc32)cc1` (stereo unspecified) was run?
**A.** -0.62%

**Q.** How did the activation turn out when `CN(C)c1ccc(/C=C/c2sc3ccccc3[n+]2CCCCBr)cc1` was run?
**A.** 6.96%

**Q.** Which activation does the source give for `C/C=C/NNC(=O)Cc1ccc(OC)cc1` here?
**A.** -0.93%

**Q.** With `O=C(CSc1nccn1Cc1ccc(Cl)cc1)NCc1ccccc1` as the compound, how does the activation read?
**A.** -1.21%

**Q.** How did the activation turn out when `CN(C)C1=C2C=CC=CC2/C(=C2/C=Cc3ccccc32)C=C1` (stereo unspecified) was run?
**A.** -0.475%

**Q.** Which activation does the source give for `COc1ccc(NC(=O)c2sc3nc(C)nc(N4CCN(c5ccccn5)CC4)c3c2C)c(OC)c1` here?
**A.** 105% (active)

**Q.** Which activation does the source give for `CC1(C)CC(=O)c2cc(C(=O)NCc3ccccc3)c(=O)[nH]c2C1` here?
**A.** -0.38%

**Q.** For `O=C(Nc1ccc2nc(SCC(=O)N3CCCc4ccccc43)sc2c1)c1ccc(Cl)cc1`, which activation is on record?
**A.** 1.16%

**Q.** With `CC(C)(C(=O)NO)c1ccccc1` as the compound, how does the activation read?
**A.** -0.108%

**Q.** With `OCCNc1ncnc2oc(-c3ccco3)c(-c3ccco3)c12` as the compound, how does the activation read?
**A.** 0.995%

**Q.** How did the activation turn out when `CCOC(=O)c1ccc(NC(=O)CC2C(=O)N(c3ccccc3)C(=O)N2Cc2cccs2)cc1` (stereo unspecified) was run?
**A.** 0.378%

**Q.** Which activation does the source give for `COc1ccc(OC)c(NC(=O)CSC2=Nc3ccccc3C3=NC(CC(=O)NCc4ccc(F)cc4)C(=O)N23)c1` (stereo unspecified) here?
**A.** 2.38%

**Q.** How did the activation turn out when `CCOc1ccccc1N(CC)C(=O)c1cc2ccc3cccnc3c2[nH]1` was run?
**A.** 1.16%

**Q.** `Nc1ccccc1N` was tested. Which activation did it give?
**A.** -0.412%

**Q.** `O=C(COC(=O)c1ccccc1OCCOc1ccccc1)Nc1cccc(Br)c1` was tested. Which activation did it give?
**A.** -1.41%

**Q.** How did the activation turn out when `CCOC1=C2[C@@H](CN(S(=O)(=O)c3ccc(C)cc3)[C@H]2c2ccccc2F)[C@H]2C(=O)N(Cc3ccccc3)C(=O)[C@H]2C1` was run?
**A.** 1.29%

**Q.** With `CC(C)(C)c1ccc(C(=O)C[n+]2cccc3cc(Cl)ccc32)cc1` as the compound, how does the activation read?
**A.** 0.444%

**Q.** For `CCN(CC)c1ccc(/C=C/c2c(C)cnc3ccc(C)cc23)cc1`, which activation is on record?
**A.** 11.4%

**Q.** How did the activation turn out when `C=C1C=C(C)n2ncc(C(=O)Nc3ccccc3O)c2N1` was run?
**A.** -0.539%

**Q.** `CC(C)(C)OC(=O)N(Cc1ccco1)S(=O)(=O)c1ccccc1Br` was tested. Which activation did it give?
**A.** 0.62%

**Q.** Which activation does the source give for `COCC(C)NS(=O)(=O)c1ccc(N2CCCCS2(=O)=O)cc1` (stereo unspecified) here?
**A.** -0.459%

**Q.** How did the activation turn out when `COC(=O)C1=C(C(=O)OC)[C@@H]2N(Cc3ccccc3)c3ccccc3[C@@]23C[C@@H](C(=O)OC)N(S(=O)(=O)c2ccc(C(F)(F)F)cc2)C3=N1` was run?
**A.** -0.417%

**Q.** For `Cc1nc(N2CCN(c3ccccn3)CC2)c2c(C)c(C(=O)Nc3ccc(F)c(Cl)c3)sc2n1`, which activation is on record?
**A.** -0.23%

**Q.** For `O=S(=O)(Nc1cccc2cccnc12)c1cccc2cccnc12`, which activation is on record?
**A.** 0.864%
